# Assay results reported in PubChem BioAssay.
# Calls of active or inactive are those of the source.
# Key:
# [1] = test system: Plasmodium falciparum Sir2 (PF13_0152, Sir2A); assay: Plasmodium falciparum Sir2A binding compounds – biochemical, small-molecule microarray, 635 nm fluorescence, primary screen (AID 1098); settings: fluorescence 635 nm, higher = more signal;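 further: score merges spot fluorescence intensity with its signal-to-noise ratio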
# [2] = probe aDKK1 binding to arrayed compounds – biochemical, biotinylated probe, 635/667 nm fluorescence, primary screen (AID 1099); settings: small-molecule microarray, higher = more signal;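 further: score merges 667nm spot fluorescence with signal to noise across triplicate slides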
# [3] = probe aCHRDL2 binding to arrayed compounds – biochemical, biotinylated probe, 635/667 nm fluorescence, primary screen (AID 1100); settings: small-molecule microarray, higher = more signal
# [4] = change in splice reporter luminescence, either direction, cell-based, HEK293, spliceosome inhibition project, primary screen (AID 1101); settings: HEK293 splicing luciferase reporter, 24 h, higher = more signal, called active from +8 up or from −8 down;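 further: HEK293 cells carrying a splicing-competent luciferase reporter gene; test concentration not given here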
# [5] = biological target: Fibroblast growth factor 10 (Homo sapiens) (UniProt O15520); assay: compounds binding fibroblast growth factor 10 – biochemical, small-molecule microarray, 635 nm fluorescence, primary screen (AID 1102); settings: FGF10 binding, fluorescence 635 nm, higher = more signal
# Chain of Fibroblast growth factor 10 (Homo sapiens) (O15520 whole entry, looked up): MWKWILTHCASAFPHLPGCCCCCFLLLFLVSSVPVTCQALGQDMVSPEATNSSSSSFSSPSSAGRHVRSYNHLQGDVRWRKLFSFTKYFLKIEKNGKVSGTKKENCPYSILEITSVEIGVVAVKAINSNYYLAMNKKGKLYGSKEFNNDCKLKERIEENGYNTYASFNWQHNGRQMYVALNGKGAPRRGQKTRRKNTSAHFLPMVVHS
# [6] = test system: glycogen synthase kinase-3 (GSK3A per assay name; protocol says GSK3B); assay: compounds binding glycogen synthase kinase-3 – biochemical, small-molecule microarray, 635 nm fluorescence, GSK3A, primary screen (AID 1103); settings: fluorescence 635 nm, higher = more signal; further: the record names both GSK3A and GSK3B
# [7] = biological target: Epidermal growth factor receptor (Homo sapiens) (UniProt P00533); assay: compounds binding epidermal growth factor receptor – biochemical, small-molecule microarray, 635 nm fluorescence, primary screen (AID 1104); settings: EGFR binding, higher = more signal;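 further: score merges 667 nm emission intensity with spot signal to noise over triplicate slides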
# Chain of Epidermal growth factor receptor (Homo sapiens) (P00533 whole entry, looked up): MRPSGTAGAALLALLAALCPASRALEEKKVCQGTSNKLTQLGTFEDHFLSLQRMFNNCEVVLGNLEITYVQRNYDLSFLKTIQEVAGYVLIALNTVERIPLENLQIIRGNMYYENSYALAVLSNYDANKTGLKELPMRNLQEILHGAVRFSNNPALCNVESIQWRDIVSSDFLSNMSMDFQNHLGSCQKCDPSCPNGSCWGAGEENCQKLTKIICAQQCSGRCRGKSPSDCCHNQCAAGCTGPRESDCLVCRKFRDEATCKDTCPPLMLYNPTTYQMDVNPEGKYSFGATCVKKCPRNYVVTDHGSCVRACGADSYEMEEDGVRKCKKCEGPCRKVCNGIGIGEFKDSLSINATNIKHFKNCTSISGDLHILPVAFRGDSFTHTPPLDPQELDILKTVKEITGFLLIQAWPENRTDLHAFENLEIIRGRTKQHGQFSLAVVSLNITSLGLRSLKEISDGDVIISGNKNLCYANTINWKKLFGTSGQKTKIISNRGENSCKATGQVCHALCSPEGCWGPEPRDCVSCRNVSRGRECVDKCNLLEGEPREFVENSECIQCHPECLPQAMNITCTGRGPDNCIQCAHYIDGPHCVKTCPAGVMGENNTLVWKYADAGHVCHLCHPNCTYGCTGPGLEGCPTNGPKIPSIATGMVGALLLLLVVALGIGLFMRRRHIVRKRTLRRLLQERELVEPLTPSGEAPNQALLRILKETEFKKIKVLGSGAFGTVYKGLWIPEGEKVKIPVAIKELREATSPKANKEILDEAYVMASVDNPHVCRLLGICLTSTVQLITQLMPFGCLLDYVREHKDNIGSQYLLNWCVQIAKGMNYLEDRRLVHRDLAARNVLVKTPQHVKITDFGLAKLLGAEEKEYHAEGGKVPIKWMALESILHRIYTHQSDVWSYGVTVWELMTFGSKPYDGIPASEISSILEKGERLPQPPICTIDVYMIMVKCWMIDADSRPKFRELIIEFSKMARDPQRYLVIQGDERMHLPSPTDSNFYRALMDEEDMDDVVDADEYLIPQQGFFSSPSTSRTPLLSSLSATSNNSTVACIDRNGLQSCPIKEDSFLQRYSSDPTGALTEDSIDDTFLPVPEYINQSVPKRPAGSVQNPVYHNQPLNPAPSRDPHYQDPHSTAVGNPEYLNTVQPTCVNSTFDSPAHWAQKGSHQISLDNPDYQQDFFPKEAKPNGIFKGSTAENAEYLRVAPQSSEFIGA
# [8] = biological target: Follistatin-related protein 3 (Homo sapiens) (UniProt O95633); assay: compounds binding follistatin-related protein 3 – biochemical, small-molecule microarray, 635 nm fluorescence, primary screen (AID 1105); settings: FSTL3 binding, higher = more signal;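 further: score merges emission near 667 nm and signal to noise per printed spot across three slides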
# Chain of Follistatin-related protein 3 (Homo sapiens) (O95633 whole entry, looked up): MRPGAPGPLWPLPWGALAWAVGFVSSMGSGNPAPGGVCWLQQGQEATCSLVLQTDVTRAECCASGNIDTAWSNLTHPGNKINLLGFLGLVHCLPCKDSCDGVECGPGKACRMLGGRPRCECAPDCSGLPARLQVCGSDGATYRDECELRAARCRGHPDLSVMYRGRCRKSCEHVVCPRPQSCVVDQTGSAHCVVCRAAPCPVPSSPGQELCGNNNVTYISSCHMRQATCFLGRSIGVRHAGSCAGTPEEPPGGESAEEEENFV
# [9] = biological target: Dickkopf-related protein 1 (Homo sapiens) (UniProt O94907); assay: small molecules binding DKK1 protein – biochemical, small-molecule microarray, 635 nm fluorescence scan, primary screen (AID 1106); settings: higher = more signal;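 further: score merges emission near 667 nm with signal to noise over three replicate slides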
# Chain of Dickkopf-related protein 1 (Homo sapiens) (O94907 whole entry, looked up): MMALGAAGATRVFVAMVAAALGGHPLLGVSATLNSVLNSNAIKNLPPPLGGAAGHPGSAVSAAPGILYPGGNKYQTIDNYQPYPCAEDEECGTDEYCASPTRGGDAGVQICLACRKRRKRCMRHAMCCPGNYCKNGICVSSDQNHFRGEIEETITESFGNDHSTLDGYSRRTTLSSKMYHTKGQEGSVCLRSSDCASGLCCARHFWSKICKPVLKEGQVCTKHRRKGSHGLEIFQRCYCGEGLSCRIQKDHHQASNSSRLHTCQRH
# [10] = test system: Inhibin beta A chain (activin A); assay: small molecules binding activin A – biochemical, small-molecule microarray, 635 nm fluorescence scan, primary screen (AID 1107); settings: INHBA, higher = more signal;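 further: mouse activin A protein probed at 4.33 µg/mL on printed slides; score merges bound-protein fluorescence near 667 nm with spot signal-to-noise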
# [11] = test system: Human papillomavirus type 1a protein E7 (residues 44-93); assay: small molecules binding HPV E7 44-93 – biochemical, small-molecule microarray, residues 44-93, 635 nm fluorescence, primary screen (AID 1108); settings: fluorescence 635 nm, higher = more signal;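 further: E7 fragment applied at 1 µg/mL in TBST for 1 h at 4 C; score combines spot fluorescence with its signal to noise ratio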
# [12] = hepatitis C replication reporter changes, two-sided – Huh7 cells, luciferase reporter, HCV replication inhibitor project, primary screen (AID 1109); settings: Huh7 HCV replicon luciferase reporter, 48 h; higher = more signal;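 further: huh7 hepatoma cells harbouring a luciferase neomycin HCV replicon reporter; luciferase luminescence as measure of HCV replicon replication; test concentration not given here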
# [13] = biological target: Left-right determination factor 2 (Homo sapiens) (UniProt O00292); assay: small molecules binding LEFTY2 protein – biochemical, small-molecule microarray, 635 nm fluorescence scan, primary screen (AID 1110); settings: higher = more signal
# Chain of Left-right determination factor 2 (Homo sapiens) (O00292 whole entry, looked up): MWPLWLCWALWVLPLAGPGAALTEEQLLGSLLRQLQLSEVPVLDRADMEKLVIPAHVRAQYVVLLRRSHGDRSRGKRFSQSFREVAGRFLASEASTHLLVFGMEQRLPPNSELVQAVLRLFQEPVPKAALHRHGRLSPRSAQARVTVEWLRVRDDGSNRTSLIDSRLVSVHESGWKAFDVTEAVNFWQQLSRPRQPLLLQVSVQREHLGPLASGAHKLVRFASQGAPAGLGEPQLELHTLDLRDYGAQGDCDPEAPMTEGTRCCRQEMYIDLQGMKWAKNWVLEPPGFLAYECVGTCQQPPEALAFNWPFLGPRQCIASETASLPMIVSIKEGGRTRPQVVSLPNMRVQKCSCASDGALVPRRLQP
# [14] = biological target: Calmodulin-1 (Homo sapiens) (UniProt P0DP23); assay: small molecules binding calmodulin-1 with EGTA – biochemical, small-molecule microarray, Cy5-labelled CALM1, profiling panel (AID 1111); settings: Cy5-CALM1 binding fluorescence, higher = more signal;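 further: labelled calmodulin applied in Tris saline Tween buffer holding calcium plus EGTA and DTT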
# [15] = biological target: Calmodulin-1 (Homo sapiens) (UniProt P0DP23); assay: small molecules binding Ca-loaded calmodulin-1 – biochemical, small-molecule microarray, Cy5-labelled CALM1, plus calcium, artefact control for SMM control-protein annotation, profiling panel (AID 1112); settings: Cy5-CALM1 binding fluorescence, higher = more signal;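 further: score merges spot fluorescence with signal to noise from triplicate slides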
# [16] = probe aWnt5a binding to arrayed compounds – biochemical, biotinylated probe, 635/667 nm fluorescence, primary screen (AID 1113); settings: small-molecule microarray, higher = more signal;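 further: score merges 667 nm fluorescence intensity with signal-to-noise per printed feature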
# [17] = probe aShh binding to arrayed compounds – biochemical, biotinylated probe, 635/667 nm fluorescence, primary screen (AID 1114); settings: small-molecule microarray, higher = more signal;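 further: probe is biotin-labelled aShh protein from a stem cell growth factor screen; measures binding of labelled protein to compounds printed on the slide; score merges feature fluorescence at 667 nm with signal-to-noise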
# [18] = probe aNog binding to arrayed compounds – biochemical, biotinylated probe, 635/667 nm fluorescence, primary screen (AID 1115); settings: small-molecule microarray, higher = more signal;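 further: probe is biotinylated aNog protein used at 0.15 µg/mL for 1 h at 4 C; z-score combines 667 nm fluorescence of each spot with its signal to noise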
# [19] = biological target: Torsin-1A-interacting protein 1 (Homo sapiens) (UniProt Q5JTV8); assay: compound microarray binding of lysate hLAP1 – cell lysate, small-molecule microarray, COS7 lysate, 635/667 nm fluorescence, primary screen (AID 1116); settings: 635 nm fluorescence, higher = more signal
# Chain of Torsin-1A-interacting protein 1 (Homo sapiens) (Q5JTV8 whole entry, looked up): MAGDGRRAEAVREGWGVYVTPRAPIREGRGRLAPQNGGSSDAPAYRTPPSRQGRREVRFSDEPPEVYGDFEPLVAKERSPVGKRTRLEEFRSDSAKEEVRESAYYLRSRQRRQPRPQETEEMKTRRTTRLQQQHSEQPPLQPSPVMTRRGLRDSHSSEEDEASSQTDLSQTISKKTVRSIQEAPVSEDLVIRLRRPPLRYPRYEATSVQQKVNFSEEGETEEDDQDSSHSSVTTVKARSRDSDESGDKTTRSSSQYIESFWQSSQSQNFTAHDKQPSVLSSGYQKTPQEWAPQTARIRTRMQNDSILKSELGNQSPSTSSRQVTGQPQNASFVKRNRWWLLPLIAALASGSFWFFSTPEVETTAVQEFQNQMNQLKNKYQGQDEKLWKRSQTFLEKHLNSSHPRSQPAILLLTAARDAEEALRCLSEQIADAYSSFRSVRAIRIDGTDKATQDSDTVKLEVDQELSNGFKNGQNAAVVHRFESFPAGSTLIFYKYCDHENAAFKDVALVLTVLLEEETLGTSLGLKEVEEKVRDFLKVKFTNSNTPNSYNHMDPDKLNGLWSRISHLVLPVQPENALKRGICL
# [20] = biological target: Alpha-bungarotoxin (Bungarus multicinctus) (UniProt P60615); assay: compounds binding labelled alpha-BTX control protein – biochemical, small-molecule microarray, Alexa647 label, 635/667 nm fluorescence, artefact control for SMM control protein annotation, profiling panel (AID 1117); settings: alpha-BTX-A647 binding fluorescence, higher = more signal
# Chain of Alpha-bungarotoxin (Bungarus multicinctus) (P60615 whole entry, looked up): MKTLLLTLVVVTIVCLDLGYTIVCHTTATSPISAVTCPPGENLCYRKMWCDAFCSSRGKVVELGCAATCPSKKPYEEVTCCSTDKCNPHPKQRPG
SMILES,composite z-score [1],composite z-score [2],composite z-score [3],z-score [4],composite z-score [5],composite z-score [6],composite z-score [7],composite z-score [8],composite z-score [9],composite z-score [10],composite z-score [11],z-score [12],composite z-score [13],composite z-score [14],composite z-score [15],composite z-score [16],composite z-score [17],composite z-score [18],composite z-score [19],composite z-score [20]
COCCOC(=O)N1C(=O)[C@@]2(c3cc(C#CC4(O)CCCCCC4)ccc31)[C@H](C(=O)NC[C@H](O)c1ccccc1)[C@H]1C(=O)O[C@H](c3ccccc3)[C@H](c3ccccc3)N1[C@@H]2c1ccccc1OCCO,1.27,0.145,0.348,-0.747 (inactive),1.15,1.31,0.479,1.33,0.95,0.158,0.726,-2.56,0.678,1.18,0.0465,-0.129,0.699,-0.0939,0.945,1.45
COCCOC(=O)N1C(=O)[C@@]2(c3cc(C#CC4(O)CCCCCC4)ccc31)[C@H](c1ccc(O)cc1)N1[C@H](c3ccccc3)[C@H](c3ccccc3)OC(=O)[C@H]1[C@@H]2C(N)=O,0.98,0.106,0.375,-0.652 (inactive),0.744,0.0417,0.0818,0.585,0.577,0.311,1.06,-0.0511,-0.0539,2.23,0.0903,0.0719,-0.223,0.725,0.852,1.97
CC(C)C[C@@H]1NC(=O)[C@H]2C[C@@H](C(=O)NCCCC[N+](C)(C)C)[C@@H](c3cccc(OCCO)c3)N2C1=O,0.812,0.0877,-0.409,-1.02 (inactive),0.756,-0.285,0.0727,0.965,1.23,-0.125,-1.55,-1.48,0.673,-0.144,0.75,-0.148,-0.0722,0.327,1.19,-0.491
C=CCC1(CC=C)C[C@H]2CO[C@H](c3ccc(OC)cc3)N2C1=O,0.695,-0.17,0.317,-0.512 (inactive),-0.193,-0.217,0.291,0.576,0.917,1.55,-0.107,0.805,0.447,-1.56,-2.31,-0.124,-0.271,-0.0887,0.656,0.278
Cc1ccc(S[C@]2(C(=O)NCCN3CCOCC3)CC(=O)N(Cc3cc(C(F)(F)F)cc(C(F)(F)F)c3)[C@@H]2c2ccc(CO)cc2)cc1,1.71,0.523,0.866,-0.688 (inactive),-0.703,-1.45,-1.19,-1.15,-1.05,0.156,-0.233,-0.429,-1.13,-0.411,-0.132,-0.175,-0.153,0.455,-0.998,-0.842
CN(C)CCCC[C@@H]1NC(=O)[C@@H]2C[C@H](C(=O)NCCCCCNC(=O)CS)[C@H](c3cccc(OCCO)c3)N2C1=O,1.72,-0.08,-0.305,-3.22 (inactive),0.551,0.684,0.35,0.356,1.08,0.995,-0.0825,1.94,1,0.497,0.843,-0.034,0.213,-0.255,-0.304,0.4
C=CCN1C(=O)[C@@]2(O[C@@H](CCO)[C@H]([Si](C)(C)c3ccc(OC)cc3)[C@H]2C)c2cc(N(C=O)c3ccccc3)ccc21,0.592,0.235,0.453,-3.43 (inactive),0.341,-0.0443,-0.131,0.131,0.0733,1.01,0.192,-5.12,0.0105,0.905,1.06,-0.0643,-0.138,0.238,0.473,0.37
COCCCNC(=O)[C@@]1(Cc2ccccc2)N=C(c2ccc(OCCCO)cc2)O[C@H]1c1ccccc1N=[N+]=[N-],0.481,1.22,1.19,-1.3 (inactive),1.2,1.24,-0.176,0.176,0.101,1.31,0.175,-2.59,-0.151,1.05,0.945,0.115,1.02,0.805,0.948,1.35
CO[C@H]1O[C@H](CO)[C@@H](OC(=O)Nc2ccccc2)[C@H](OC(=O)Nc2ccccc2-c2ccccc2)[C@H]1OC(=O)Nc1ccccc1-c1ccccc1,1.79,0.834,0.91,-2.83 (inactive),0.626,1.31,-0.165,0.824,0.482,0.0315,1.36,-3.9,0.152,2.18,0.438,-0.0735,0.366,0.767,2.08,2.54
COc1ccc(C#Cc2ccc3c(c2)[C@]2(C(=O)N3)[C@H](c3ccc(O)cc3)N3[C@H](c4ccccc4)[C@H](c4ccccc4)OC(=O)[C@H]3[C@@H]2C(N)=O)cc1,0.348,-0.0576,0.698,6.64 (inactive),-0.425,-0.381,-1.06,-1.08,-0.67,0.227,0.53,-1.68,-1.07,0.0315,1.03,-0.136,0.0735,0.482,-0.203,0.997
C=C(C(=O)CC[C@@H](OC(C)=O)c1ccccc1OCCO)C(C)C,0.967,-0.416,-0.0909,-1.41 (inactive),1.14,-0.465,-0.847,-0.406,0.108,0.959,-0.512,-3.88,-0.325,-0.942,-1.21,-0.202,-0.153,-0.0783,0.495,-0.175
